# Measurements taken from PubChem BioAssay.
# For part of these data: Measured potencies and affinities stand elsewhere. Active and inactive are the calls of the source.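 The calls were made as follows, unless noted: active = fitted half-maximal concentration within the tested range, moderate curve steepness, significant signal drop, and little compound fluorescence or bead-linkage interference; inactive = the rest.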
# Tests used:
# [1] = molecular target: Cell division control protein 42 homolog (Homo sapiens) (UniProt P60953); test: inhibition of fluorescent GTP binding to constitutively active Cdc42 – biochemical, multiplex bead flow cytometry, Bodipy-FL-GTP, dose response (AID 1333;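 active = fitted half-maximal concentration within the tested dose range, moderate curve steepness, a statistically real signal drop, and little compound fluorescence or tag-binding interference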)
# Chain of Cell division control protein 42 homolog (Homo sapiens) (P60953 whole entry, looked up): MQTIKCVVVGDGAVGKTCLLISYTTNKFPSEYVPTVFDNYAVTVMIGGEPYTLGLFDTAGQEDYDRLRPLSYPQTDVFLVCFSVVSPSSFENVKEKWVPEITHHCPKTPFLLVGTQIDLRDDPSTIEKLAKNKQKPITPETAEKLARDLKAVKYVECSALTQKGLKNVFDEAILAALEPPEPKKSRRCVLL
# [2] = molecular target: Cell division control protein 42 homolog (Homo sapiens) (UniProt P60953); test: inhibition of fluorescent GTP binding to wildtype Cdc42 – biochemical, multiplex bead flow cytometry, Bodipy-FL-GTP, dose response (AID 1334); settings: bead-based flow cytometry, Bodipy-FL-GTP binding to GST-Cdc42; at 100 µM (top of the series) unless noted
# [3] = molecular target: GTPase HRas (Homo sapiens) (UniProt P01112); test: Ras wt fluorescent GTP loading blockade – biochemical, wildtype, multiplex bead flow cytometry, dose response (AID 1335;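 active = fitted half-maximal concentration within 10 nM to 100 µM, steepness 0.5 to 2, significant signal drop, low assay interference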); settings: bead-based flow cytometry, Bodipy-GTP binding to GST-Ras; at 100 µM (top of the series) unless noted
# Chain of GTPase HRas (Homo sapiens) (P01112 whole entry, looked up): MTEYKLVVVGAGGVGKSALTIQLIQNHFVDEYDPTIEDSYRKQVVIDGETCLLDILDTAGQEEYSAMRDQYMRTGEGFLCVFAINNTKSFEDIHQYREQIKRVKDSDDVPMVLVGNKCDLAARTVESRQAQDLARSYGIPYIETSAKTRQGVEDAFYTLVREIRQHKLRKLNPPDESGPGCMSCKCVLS
# [4] = tested on: Ras-related protein Rab-7a (dog), GTP binding; test: blockers of fluorescent GTP binding to Rab7 – biochemical, wildtype, multiplex bead flow cytometry, dose response (AID 1336; call rule not given here)
# [5] = molecular target: Ras-related C3 botulinum toxin substrate 1 (Homo sapiens) (UniProt P63000); test: inhibition of wildtype Rac1 nucleotide loading – biochemical, multiplex bead flow cytometry, dose response (AID 1340;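 active = dose curve with midpoint inside tested range, moderate steepness, plateau gap beyond fit error, low compound glow and bead-link interference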); settings: GST-Rac1 beads, Bodipy-FL-GTP binding; at 100 µM (top of the series) unless noted
# [6] = molecular target: GTPase HRas (Homo sapiens) (UniProt P01112); test: blockade of GTP loading onto mutant Ras – biochemical, activated mutant, multiplex bead flow cytometry, dose response (AID 1341;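 active = dose-response curve with midpoint inside the tested range, moderate steepness, significant amplitude and little compound fluorescence or bead-attachment interference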;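 also: GST-tagged constitutively activated Ras mutant immobilized on beads and multiplexed with other GTPases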)
Structure (SMILES),outcome [1],"fluorescence, percent of control (lower = inhibition) [2] [%]","GTP binding, percent of control [3] [%]",outcome [4],"GTP binding signal, raw median fluorescence (lower = inhibition) (MCF (arbitrary fluorescence units)) [5]",outcome [6]
CCOC(=O)c1c(NC(=O)/C=C/c2ccc3c(c2)OCO3)sc(C)c1CC,inactive,30.9,75.9,inactive,256,inactive
Cc1cc(C)cc(OCCSc2nc3ccccc3n2CC(=O)O)c1,inactive,58.4,87.4,inactive,31,inactive
COc1cccc(N2CCN(C(=O)c3cccn4c(=O)c5c(C)c(C)sc5nc34)CC2)c1,inactive,32.1,72.9,inactive,163,inactive
O=C(O)C1C(C(=O)Nc2ccc(Cl)cc2)C2C=CC1C21CC1 (stereo not given),inactive,86.8,149,inactive,173,inactive
CCn1c2ccccc2c2nc3cc(C(=O)O)ccc3nc21,inactive,34,74.6,inactive,161,inactive
Cc1cccc(C)c1CCNc1ncccc1C(=O)O,inactive,76.7,245,inactive,67.9,inactive
Cc1c(C=O)c2ccccn2c1C(=O)c1cccc([N+](=O)[O-])c1,inactive,31.4,76.8,inactive,242,inactive
COc1ccc(CC2(CO)CCN(S(=O)(=O)c3sccc3C)CC2)cc1,inactive,35.4,82.2,inactive,273,inactive
O=C(c1nnsc1S(=O)(=O)c1ccc(Cl)cc1)N1CCOCC1,inactive,39.7,77.4,inactive,289,inactive
O=C(O)c1cc(Sc2ccccc2)nc2ccccc12,inactive,56.6,81.9,inactive,30.1,inactive
CCOc1ccc(-n2nc3c(=O)[nH]nc(C)c3c2C)cc1,inactive,46.5,60.9,inactive,189,inactive
COc1cccc(C(=O)O)c1OCc1ccccc1Br,inactive,57,201,inactive,53.6,inactive
O=C(CSc1ncnc2scc(-c3ccccc3)c12)N1CCN(Cc2ccc3c(c2)OCO3)CC1,inactive,45.2,63.6,inactive,196,inactive
CC(=O)c1cc2c(cc1NC(=O)c1cccc(S(=O)(=O)N3CCN(C)CC3)c1)OCO2,inactive,40.9,86.3,inactive,196,inactive
CCn1c(=N)c(S(=O)(=O)c2ccc(C)cc2)cc2c(=O)n3ccccc3nc21,inactive,36.8,79.5,inactive,174,inactive
CCCN(CC1CC1)C(=S)Nc1ccc(Oc2ccccc2)cc1,inactive,26.1,81.4,inactive,258,inactive
O=C(Nc1ccc(S(=O)(=O)N2CCCc3ccccc32)cc1)C1CCCO1 (stereo not given),inactive,33.2,79.9,inactive,286,inactive
O=C(N/N=C/c1ccco1)c1ccc(C(=O)N/N=C/c2ccco2)o1,inactive,32.1,72.4,inactive,184,inactive
COc1cc2[nH]c(=S)nc(Nc3ccc(NC(C)=O)cc3)c2cc1OC,inactive,23.4,52.2,inactive,118,inactive
CCOC(=O)c1nn(-c2ccccc2)c(=O)cc1SC(C)C,inactive,51.2,61.6,inactive,204,inactive

Structure (SMILES),outcome [1],"fluorescence, percent of control (lower = inhibition) [2] [%]","GTP binding, percent of control [3] [%]",outcome [4],"GTP binding signal, raw median fluorescence (lower = inhibition) (MCF (arbitrary fluorescence units)) [5]",outcome [6]
O=C(COc1ccccc1-c1ccccc1)N/N=C/c1ccncc1,inactive,33.3,77.4,inactive,247,inactive
NS(=O)(=O)c1ccc(Nc2nc(-c3ccc(O)cc3O)cs2)cc1,inactive,25.1,67.8,inactive,152,inactive
CCC(C)(C)NC(=O)c1ccc2c(c1)N(CC(=O)OC)C(=O)C(C)(C)O2,inactive,34.2,82.4,inactive,253,inactive
Cc1cc(C(=O)NNC(=S)NC(C)c2ccccc2)c2ccccc2n1 (stereo not given),inactive,95.6,177,inactive,197,inactive
CC(C)(C)c1ccc(OCCn2cc(C(=O)O)c3ccccc32)cc1,inactive,57.9,82.9,inactive,30.4,inactive
COc1cc(N=c2oc3c(C)ncc(CO)c3cc2C(N)=O)cc(OC)c1OC,inactive,26.9,58.2,inactive,139,inactive
Nc1[nH]n2c(=O)c3c(nc2c1N=Nc1ccc(Cl)cc1)CCCC3,inactive,61.6,49.2,inactive,188,inactive
Cc1ccc(OCCn2cc(C(=O)O)c3ccccc32)cc1,inactive,45.4,96.7,inactive,280,inactive
CC(=O)NC1CC2CCCC(C1)N2C(=O)Nc1ccc(Cl)c(C(F)(F)F)c1 (stereo not given),inactive,91.1,146,inactive,174,inactive
Cc1nn(Cc2ccccc2)c(C)c1NC(=O)CSc1nc2c(c(C(F)(F)F)n1)CCc1ccccc1-2,inactive,33.3,73.5,inactive,175,inactive
CCOc1ccc(C2=Nn3c(nnc3-c3ccco3)SC2)cc1,inactive,33.2,75.2,inactive,179,inactive
O=[N+]([O-])c1cc2oc3c(c2c(C=NCc2ccccc2)c1O)CCCC3,inactive,44.5,58.7,inactive,179,inactive
Cc1ccccc1CNCc1ccc(C(=O)O)s1,inactive,61.7,87,inactive,32.5,inactive
NS(=O)(=O)c1cccnc1Nc1c(Cl)cccc1Cl,inactive,90.6,152,inactive,187,inactive
CCn1c(SCC(=O)O)nnc1-c1cc2c(C)nn(-c3ccccc3)c2s1,inactive,25.1,64.4,inactive,128,inactive
Cc1csc(NC(=O)c2cc(=O)[nH]c3ccc(S(=O)(=O)N4CCOCC4)cc23)n1,inactive,31.8,74.5,inactive,190,inactive
CN1CCc2nc3ccc(Cl)cc3c(-c3ccccc3Cl)c2C1,inactive,37.3,81.8,inactive,257,inactive
COc1ccc(OCCSc2nc3nc(C)cc(C)n3n2)cc1,inactive,45.5,87.4,inactive,178,inactive
Cc1ccc2cc3cc(C(=O)N4CCN(Cc5ccccc5)CC4)sc3nc2c1,inactive,87.8,156,inactive,188,inactive
Cc1cccc(Cc2c(C)nc3nc(SCC(=O)O)nn3c2C)c1,inactive,30.6,81.6,inactive,227,inactive

Structure (SMILES),outcome [1],"fluorescence, percent of control (lower = inhibition) [2] [%]","GTP binding, percent of control [3] [%]",outcome [4],"GTP binding signal, raw median fluorescence (lower = inhibition) (MCF (arbitrary fluorescence units)) [5]",outcome [6]
COc1ccc(OCC(=O)Nc2nonc2NC(=O)COc2ccc(OC)cc2)cc1,inactive,38.2,79.5,inactive,234,inactive
COc1ccc2c(C(=O)O)cn(CCOc3ccccc3C)c2c1,inactive,64.6,214,inactive,59.2,inactive
O=C(CCNS(=O)(=O)c1cccc2nsnc12)N1CCN(c2ccccn2)CC1,inactive,52.4,64.7,inactive,203,inactive
CCc1ccc(Cn2nnc(C(=O)O)c2C(=O)O)cc1,inactive,58.5,82.3,inactive,30.7,inactive
N#Cc1c2c(c(-c3ccccc3Cl)[nH]c1=S)CCCC2,inactive,28.8,78.4,inactive,248,inactive
CC(=O)Oc1cccc(C#CC(=O)c2ccc([N+](=O)[O-])cc2)c1,inactive,35.4,173,inactive,95.5,inactive
Cc1ccc(-n2c(=O)[nH]c3c(oc4ccccc43)c2=O)cc1,inactive,34.8,78.7,inactive,332,inactive
COc1ccc(/C=C2\CCCC3C2=NN(C(=O)c2scnc2C)C3c2ccc(OC)c(OC)c2)cc1OC (stereo not given),inactive,76.7,122,inactive,138,inactive
O=C(O)c1cccnc1OCc1ccccc1,inactive,88.8,103,inactive,63.4,inactive
Cc1sc2nc3c4ccccc4c(NCc4ccco4)nn3c(=O)c2c1C,inactive,94,104,inactive,123,inactive
CC(C)CCNC(=O)Cc1ccc(Nc2nc(=S)[nH]c3ccccc23)cc1,inactive,32.2,71.5,inactive,169,inactive
COc1ccc(O)c(CN2CCN(CCc3ccccc3)C(CCO)C2)c1 (stereo not given),inactive,37.3,84.3,inactive,273,inactive
COc1ccc(S(=O)(=O)N2CCN(CC(=O)Nc3cc(C(F)(F)F)ccc3Cl)CC2)cc1,inactive,84.2,153,inactive,182,inactive
Cc1ccc(NC(=S)NNC(=O)c2cn(C)nc2C)cc1,inactive,83.7,166,inactive,180,inactive
O=C(C1CCCO1)N1CCN(C(=S)Nc2ccccc2C(F)(F)F)CC1 (stereo not given),inactive,53.3,64.3,inactive,208,inactive
COc1cccc(C(=O)O)c1OCc1c(C)cccc1C,inactive,58.8,204,inactive,54.1,inactive
N#C/C(=C/c1ccc(O)c([N+](=O)[O-])c1)C(=O)Nc1ccccc1,inactive,31.5,77.4,inactive,193,inactive
Nc1nn2c(-c3ccccc3)cc(=O)[nH]c2c1N=Nc1ccc(O)cc1,inactive,33.3,75.4,inactive,188,inactive
COc1ccc(OCc2c(C)cccc2C)c(C(=O)O)c1,inactive,58.3,203,inactive,55,inactive
O=C(O)c1cccnc1Oc1ccc2c(c1)OCO2,inactive,76.8,92,inactive,55.2,inactive
